Reference: ChEMBL document CHEMBL1961873, “Compounds: GSK PKIS; Assays: Nanosyn kinase panel” (2012)
Where “and” joins values, the source holds several entries; their conditions need not be identical. Equal entries are not always repeated.

Key:
[1] = biological target: T1, 3-phosphoinositide-dependent protein kinase 1 (Homo sapiens) (UniProt O15530); conditions: at 0.1 µM;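 note: values are mean inhibition of PDK1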
T1 sequence (whole entry): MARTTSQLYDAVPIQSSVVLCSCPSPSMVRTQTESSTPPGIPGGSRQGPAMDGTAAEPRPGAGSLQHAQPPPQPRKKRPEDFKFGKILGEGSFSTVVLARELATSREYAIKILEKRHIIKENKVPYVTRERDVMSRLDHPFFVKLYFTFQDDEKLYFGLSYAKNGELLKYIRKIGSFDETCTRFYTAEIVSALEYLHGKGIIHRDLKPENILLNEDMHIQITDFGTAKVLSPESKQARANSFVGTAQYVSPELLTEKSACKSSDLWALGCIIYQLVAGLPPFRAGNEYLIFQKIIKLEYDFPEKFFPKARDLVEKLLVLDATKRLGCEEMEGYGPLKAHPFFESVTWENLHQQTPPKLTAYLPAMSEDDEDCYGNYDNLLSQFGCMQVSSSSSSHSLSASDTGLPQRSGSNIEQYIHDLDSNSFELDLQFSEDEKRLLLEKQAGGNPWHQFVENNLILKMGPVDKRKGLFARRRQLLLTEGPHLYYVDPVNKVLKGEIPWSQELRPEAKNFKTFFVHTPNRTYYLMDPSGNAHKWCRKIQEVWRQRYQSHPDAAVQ

[2] = biological target: cAMP-dependent protein kinase catalytic subunit alpha (Homo sapiens) (UniProt P17612); conditions: at 0.1 µM
[3] = biological target: cAMP-dependent protein kinase catalytic subunit alpha (Homo sapiens) (UniProt P17612); conditions: at 1 µM
[4] = biological target: Protein kinase C alpha type (Homo sapiens) (UniProt P17252); conditions: at 0.1 µM
[5] = biological target: Protein kinase C alpha type (Homo sapiens) (UniProt P17252); conditions: at 1 µM
[6] = biological target: Protein kinase C beta type (Homo sapiens) (UniProt P05771); conditions: at 0.1 µM
[7] = biological target: Protein kinase C beta type (Homo sapiens) (UniProt P05771); conditions: at 1 µM
[8] = biological target: Protein kinase C eta type (Homo sapiens) (UniProt P24723); conditions: at 0.1 µM
[9] = biological target: Protein kinase C eta type (Homo sapiens) (UniProt P24723); conditions: at 1 µM
[10] = biological target: Protein kinase C gamma type (Homo sapiens) (UniProt P05129); conditions: at 0.1 µM;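 note: values are mean percent inhibition of PKC gamma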

Chain of Protein kinase C eta type (Homo sapiens) (P24723 whole entry): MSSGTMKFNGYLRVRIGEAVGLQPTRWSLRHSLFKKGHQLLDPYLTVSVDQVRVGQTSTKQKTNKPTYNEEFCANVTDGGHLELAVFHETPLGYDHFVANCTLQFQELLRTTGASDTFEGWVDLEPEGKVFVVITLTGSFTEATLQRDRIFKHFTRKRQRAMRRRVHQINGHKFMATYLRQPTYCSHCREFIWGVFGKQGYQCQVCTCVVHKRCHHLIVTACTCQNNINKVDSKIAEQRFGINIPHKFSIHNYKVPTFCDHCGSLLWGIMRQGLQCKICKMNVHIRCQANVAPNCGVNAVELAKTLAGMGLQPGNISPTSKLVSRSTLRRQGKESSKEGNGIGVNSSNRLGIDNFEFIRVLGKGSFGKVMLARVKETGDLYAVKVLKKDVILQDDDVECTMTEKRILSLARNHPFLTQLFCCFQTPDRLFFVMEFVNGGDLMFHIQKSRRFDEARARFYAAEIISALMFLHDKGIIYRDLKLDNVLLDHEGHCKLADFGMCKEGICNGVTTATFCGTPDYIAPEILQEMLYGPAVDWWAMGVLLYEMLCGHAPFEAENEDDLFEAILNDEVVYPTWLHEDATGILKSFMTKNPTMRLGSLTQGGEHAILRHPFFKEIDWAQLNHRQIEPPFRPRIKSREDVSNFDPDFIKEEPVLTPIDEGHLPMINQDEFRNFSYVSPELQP
Chain of Protein kinase C beta type (Homo sapiens) (P05771 2-671 limits assumed): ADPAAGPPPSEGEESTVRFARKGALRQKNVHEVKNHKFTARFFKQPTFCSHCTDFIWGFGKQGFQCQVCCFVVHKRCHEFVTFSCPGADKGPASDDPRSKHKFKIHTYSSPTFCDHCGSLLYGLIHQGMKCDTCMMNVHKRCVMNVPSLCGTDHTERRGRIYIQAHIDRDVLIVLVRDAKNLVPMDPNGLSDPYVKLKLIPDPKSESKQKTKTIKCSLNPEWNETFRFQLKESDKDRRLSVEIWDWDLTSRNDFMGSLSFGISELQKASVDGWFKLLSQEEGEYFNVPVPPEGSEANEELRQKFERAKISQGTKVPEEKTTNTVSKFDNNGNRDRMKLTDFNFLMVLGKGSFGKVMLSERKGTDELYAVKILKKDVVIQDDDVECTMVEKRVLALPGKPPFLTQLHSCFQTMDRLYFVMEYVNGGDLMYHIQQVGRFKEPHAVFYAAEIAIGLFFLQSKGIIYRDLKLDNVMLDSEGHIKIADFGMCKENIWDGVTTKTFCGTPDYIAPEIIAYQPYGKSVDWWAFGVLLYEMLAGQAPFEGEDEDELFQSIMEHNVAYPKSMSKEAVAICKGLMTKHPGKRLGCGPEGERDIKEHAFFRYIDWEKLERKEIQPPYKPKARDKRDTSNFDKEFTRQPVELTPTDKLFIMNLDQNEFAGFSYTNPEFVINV

| Compound | inhibition [1] | inhibition [2] | inhibition [3] | inhibition [4] | inhibition [5] | inhibition [6] | inhibition [7] | inhibition [8] | inhibition [9] | inhibition [10] |
| --- | --- | --- | --- | --- | --- | --- | --- | --- | --- | --- |
| COc1ccc(Nc2ncc(-c3ccccc3)o2)cc1OC | 2.22% | 0.2% | 1.87% | 1.08% | 4.51% | -0.02% | 3.24% | 0.42% | -1.25% | 0.58% |
| COc1cccc(-n2ncc3c(N/N=C/c4ccc(C(=O)NCCN(C)C)cc4)ncnc32)c1 | 2.52% | 2.29% | 11.4% | 1.03% | 9.37% | 1.2% | 6.99% | 2.52% | 0.62% | 26.3% |
| CN1CCC(C(=O)Nc2n[nH]c3nc(-c4ccc(O)cc4)c(Br)cc23)CC1 | 0.58% and 1.23% | -1.53% and 1.47% | 1.39% and 2.8% | -2.91% and 0.74% | 7.49% and 11.2% | 2.04% and 0.96% | 13.9% and 10.2% | 3.63% and 1.62% | 8.67% and 3.54% | 4.29% and -2.24% |
| Nc1ncnc2occ(-c3ccc(NC(=O)Nc4cc(C(F)(F)F)ccc4F)cc3)c12 | 2.41% and -0.72% | 0.57% and -0.25% | 1.31% and -1.17% | 0.16% and -0.04% | 0.52% and -0.37% | 1.05% and -0.26% | 1.13% and 0.29% | 1.5% and 0.01% | 1.23% and -2.29% | -0.11% and -2.32% |
| FC(F)(F)CNc1nccc(-c2cnn3ncccc23)n1 | -1.1% | 2.98% | 2.52% | 1.22% | 2.56% | 1.27% | 1.54% | 2.22% | 1.8% | 2% |
| COc1ccc2ncn(-c3cc(O[C@H](C)c4ccccc4C(F)(F)F)c(C(N)=O)s3)c2c1 | 0.59% | 0.69% | 0.52% | 0.07% | 0.04% | 0.44% | 1.04% | 1.89% | 1.45% | -2.52% |
| CCn1c(-c2nonc2N)nc2cncc(C(=O)NCCNC)c21 | 1.56% | 42.5% | 78.2% | 15.5% | 58.2% | 61.1% | 74.4% | 73.9% | 93.6% | 6.21% |
| CN1CCC(n2cnc(-c3ccc(F)cc3)c2-c2ccnc(NCCO)n2)CC1 | 1.23% | 2.28% | 4.71% | 1.14% | 6.57% | 0.78% | 5.76% | 3.08% | 2.5% | 3.49% |
| Cc1c2ccc(N(C)c3ccnc(Nc4cccc(S(N)(=O)=O)c4)n3)cc2nn1C | 1.36% | -2.27% | -0.54% | -2.47% | -0.96% | 0.1% | -0.52% | 4.05% | 1.15% | 1.65% |
| COC(=O)Nc1nc2ccc(Oc3ccc(NC(=O)Nc4cc(C(F)(F)F)ccc4F)cc3)cc2s1 | 0.63% | 1.2% | 0.64% | -0.14% | 9.89% | 1.64% | 2.17% | 2.29% | 1.44% | -2.55% |
| NS(=O)(=O)c1ccc(N/N=C2\C(=O)Nc3cccc(CCc4ccncc4)c32)cc1 | 6.76% | 1.41% | 1.07% | 0.11% | 0.43% | -0.59% | -0.96% | -1.41% | 1.16% | -0.97% |
| Nc1nonc1-c1nc2cnccc2n1C1CC1 | 2.07% and 2.38% | 5.45% and 2.09% | 36.2% and 35.9% | 1.78% and -0.98% | 15.7% and 16.9% | 45% and 47.9% | 68.3% and 74.8% | 45.9% and 49.3% | 88.8% and 90.8% | 3.3% and 3.29% |
| CCCNc1cccc(-n2ncc3c(N/N=C/c4ccncc4)ncnc32)c1 | 1.19% | 1.59% | 3.62% | 0.98% | 1.45% | 1.35% | 5.99% | 2.17% | 2.92% | 1.35% |
| Fc1ccc(Nc2nccc(-c3c(-c4ccc(C(F)(F)F)cc4)nn4ncccc34)n2)cc1F | 3.96% | 1.44% | 1.2% | 1.5% | 2.09% | -0.08% | -1.29% | 0.94% | 1.72% | 1.67% |
| COc1cccc(Nc2nccc(-c3cnn4ncccc34)n2)c1 | 2.46% | 1.16% | 6.04% | 6.2% | 43.4% | 0.55% | 5.61% | 2.46% | 7.69% | -1.41% |
| OCCCNc1nccc(-c2c(-c3ccc(F)cc3)nn3cc(C(F)(F)F)ccc23)n1 | 2.27% | 5.3% | 1.41% | 0.43% | 2.81% | 3.23% | 5.54% | 3.94% | 0.31% | 2.28% |
| COc1cc(N2CCN(C(C)C)CC2)ccc1Nc1nc(Nc2cccc(F)c2C(=O)O)c2cc[nH]c2n1 | 2.24% | 1.49% | 2.03% | 1.38% | 2.23% | -0.07% | 3.07% | 2.71% | 4.16% | 1.77% |
| O=C(O[C@H]1CN[C@H](C#Cc2cc3ncnc(Nc4ccc(OCc5cccc(F)c5)c(Cl)c4)c3s2)C1)N1CCOCC1 | 0.08% | 2.39% | 3.33% | 0.97% | -4.52% | 1.43% | 2.48% | 2.88% | 5.07% | 4.27% |
| O=C1Nc2ccccc2/C1=C1\CCc2cc(O)ccc21 | 15.1% | 2.16% | 4.57% | 1.24% | 2.87% | 0.69% | 1.16% | 2.22% | 3.7% | 2.96% |
| COc1cc2c(cc1Nc1nc(Nc3cccc(F)c3C(N)=O)c3cc[nH]c3n1)N(C(=O)CN1CCN(C(C)C)CC1)CC2 | -0.05% | 3.63% | 2.83% | 3.39% | 1.01% | 0.6% | 3.47% | 0.59% | 1.37% | 1.36% |

| Compound | inhibition [1] | inhibition [2] | inhibition [3] | inhibition [4] | inhibition [5] | inhibition [6] | inhibition [7] | inhibition [8] | inhibition [9] | inhibition [10] |
| --- | --- | --- | --- | --- | --- | --- | --- | --- | --- | --- |
| CN(c1ccc(NC(=O)NCCN2CCOCC2)cc1)c1ccnc(Nc2ccc(CS(C)(=O)=O)cc2)n1 | 0.31% | 1.27% | 4.06% | -0.51% | -0.33% | 0.46% | 1.54% | 4.71% | 5.63% | 2.51% |
| COc1cc(Nc2ncc(-c3ccccc3)o2)cc(OC)c1 | 1.45% | 1.51% | 1.67% | 1.19% | 1.72% | 0.24% | 2.31% | 4.07% | 6.3% | 0.82% |
| CC(C)c1ccc(-c2cc(-c3c[nH]nc3-c3ccccn3)ccn2)cc1 | 1.17% | 1.32% | 2.36% | 0.02% | 1.23% | 2.16% | 3.68% | 1.36% | 0.07% | -1.26% |
| NC(=O)c1ccc2c(-c3ccnc(NCCCO)n3)c(-c3ccc(F)cc3)nn2c1 | 2.05% | 2.22% | 2.01% | 1.39% | 11% | 2.42% | 17.5% | 2.29% | 4.92% | 3.3% |
| CS(=O)(=O)Nc1ccc(-c2cc(-c3ccccc3)cc(C(N)=O)c2N)cc1 | -0.56% | 0.69% | -0.07% | 0.46% | 1.59% | -0.05% | -0.92% | 1.6% | 1.53% | 1.15% |
| CC1=C(C(=O)Nc2ccc3[nH]nc(C)c3c2)C(c2ccc(C(F)(F)F)cc2)CC(=O)N1 (stereo not given) | 1.14% | 3.3% | 26.6% | 0.72% | 7.98% | -0.41% | -0.53% | 3.4% | 9.11% | 4.48% |
| Cc1cc(O)cc(C)c1/C=C/c1cncc(C(N)=O)c1 | 1.65% | 1.78% | 2.91% | 1.24% | 1.91% | -0.18% | -2.09% | 1.74% | -2.58% | 3.81% |
| CNC(=O)c1cncc(/C=C/c2ccccc2C)c1 | 2.42% | 4.12% | 3.53% | 0.63% | 1.68% | 1.31% | 5.47% | 4.83% | 5.78% | -2.58% |
| CS(=O)(=O)CCNCc1ccc(-c2ccc3ncnc(Nc4ccc(OCc5cccc(C(F)(F)F)c5)cc4)c3c2)o1 | 0.06% | 1.97% | 4.62% | 1.05% | 2.11% | 1.32% | 0.08% | 6.28% | 4.9% | 2.65% |
| Fc1cccc(COc2ccc(Nc3ncncc3C#Cc3ccccc3)cc2Cl)c1 | 3.09% | 2.03% | 2.57% | 1.03% | 1.01% | 1.01% | 4.8% | 0.23% | 4.62% | 3.66% |
| CCS(=O)(=O)c1ccc(OC)c(Nc2ncc(-c3cccc(C(C)=O)c3)o2)c1 | 0.17% | 1.47% | 1.88% | 0.74% | 0.95% | -0.44% | 3.77% | 3.76% | 3.11% | 2.68% |
| COc1ccccc1-c1cc(/C=C2\C(=O)Nc3ncc(Br)cc32)cc(Br)c1O | 2.09% | 1.83% | 1.05% | 0.82% | 1.73% | -0.31% | 0.26% | 2.06% | 1.62% | -0.61% |
| COc1ccc(-c2nn3ncccc3c2-c2ccnc(Nc3ccc(F)c(F)c3)n2)cc1 | 0.91% | 1.99% | 3.24% | 0.39% | 1.74% | 1.53% | 5.16% | 1.15% | 7.16% | 4.72% |
| CN1CCN(Cc2ccc(-c3cc4ncnc(Nc5ccc(OCc6cccc(F)c6)c(Cl)c5)c4s3)o2)CC1 | 14.8% and 0.07% | 1.2% and 3.28% | 5.56% and 3.03% | 0.64% and 0.88% | 1.87% and 2.52% | -1.25% and 0.04% | 0.12% and 3.28% | 4.86% and 6.13% | 3.75% and 6.04% | 0.69% and 2.55% |
| CCOc1ccc2c(-c3ccnc(Nc4cc(OC)cc(C(F)(F)F)c4)n3)cnn2n1 | 1.07% | 0.6% | 3.91% | 0.42% | 5.31% | 5.55% | 2.13% | 1.53% | -0.66% | 1.75% |
| CN(C)CCNC(=O)Nc1ccc(N(C)c2ccnc(Nc3ccc(CS(C)(=O)=O)cc3)n2)cc1 | 2.36% | 2.31% | 5.69% | 1.06% | 1.51% | -0.61% | 0.12% | 5.94% | -2.33% | 2.25% |
| COc1cc(N2CCN(C(C)C)CC2)ccc1Nc1nc(Nc2cccc3ncccc23)c2cc[nH]c2n1 | -0.4% | 0.01% | 0.68% | -0.39% | 1.71% | -0.38% | 2.34% | -2.11% | -3.36% | -0.77% |
| Cc1ccc(-c2cc3c(NC(=O)C4CC4)ncnc3o2)cc1 | 1.92% | 1.76% | 1.5% | 0.9% | 0.92% | 2.14% | 2.41% | 2.1% | 1.62% | 2.91% |
| CCN1CCC(C(=O)Nc2n[nH]c3nnc(-c4cccc(F)c4F)cc23)CC1 | -0.53% | 0.16% | 0.64% | -0.7% | 0.27% | -0.34% | -0.14% | 0.24% | 0.58% | -1.51% |
